# Ec RNAP inh: blocks E. coli RNA polymerase transcription; AID 559; 0.2% of 62,000 active; P0A8V2; inhibition, %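 (tested at 10 µM)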; fluorescence transcription assay; in the data active = inhibition above about 20%;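 also: 0% = enzyme without compound and 100% = no enzyme blank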
# sEH inhibitor: blocks human soluble epoxide hydrolase activity; P34913; recombinant human sEH enzymatic activity assay; inhibition, % at 2 µM; 0.34% of 91,000 active; in the data active = inhibition above about 80%
# LYP inh 2: inhibitors of human LYP (PTPN22) phosphatase. Q9Y2R2. recombinant LYP catalytic domain, DiFMUP fluorescence. inhibition, % at 2 µM. 0.21% of 96,000 active. AID 640;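 active = inhibition at 2 µM at or above a set limit, the screen mean plus 3 SD, cut at about 24% in these data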;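 also: 0% = DMSO with enzyme and 100% = enzyme fully blocked by orthovanadate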
# sEH act: soluble epoxide hydrolase (human) activation. purified human sEH enzymatic activity, activator screen. activation, % at 2 µM. 0.04% of 91,000 active. AID 717; in the data active = activation above about 37%
# MT1-MMP txn act: MT1-MMP promoter transcription activation. activation factor at 10 µM. HT1080 MT1-MMP promoter luciferase reporter, luminescence, overnight; hits give high values. 0.16% of 86,000 active;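 active = activation factor of at least 2 for MT1-MMP transcription at 10 µM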
# LYP act: LYP (human) phosphatase activation | Q9Y2R2 | recombinant LYP, DiFMUP fluorescence; 0 = plate median, 100 = signal doubled | activation, % at 2 µM | 0.11% of 96,000 active | AID 697;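 active = activation at 2 µM above a set limit, the mean plus 5 SD, cut at about 37% in these data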
# Numbers without * were called inactive; · = not tested or not shown. A selection: hits, their analogues and other compounds. The true share with any hit is near 0.64%.
SMILES,Ec RNAP inh,sEH inhibitor,LYP inh 2,sEH act,MT1-MMP txn act,LYP act
C=C(CC1(CNP(=O)(c2ccccc2)c2ccccc2)CC1)c1ccccc1,·,·,·,·,2*,·
CCOC(=O)c1c(-n2c(C)cc(C=C3C(=O)NC(=S)NC3=O)c2C)sc2c1CCCC2,·,-6,29*,5,·,-24
COC(=O)[C@@H]1C[C@H]2CC[C@H](O)C[C@H]2N1CC1CC1,·,·,·,·,1.1,·
CCN(CC)CCCNC(=O)c1c(O)c2ccccc2n(Cc2ccccc2)c1=O,8,3,24*,-2,1,-22
CCN(CC)CCNC(=O)c1c(O)c2ccccc2n(Cc2ccccc2)c1=O,·,-3,5,2,1.1,-1
CCCc1cc2c(n1Cc1ccco1)C(C)C1CN(C(=O)c3ccccc3)C(C)(C(=O)OC)C21 (stereo not drawn),·,·,·,·,1.1,·

# Assay outcomes from PubChem.
